RECQ1 inh – blocks DNA unwinding by human RECQ1 | P46063 | RECQ1 DNA unwinding, red fluorescence kinetic read | 0.54% of 240,000 active | Potency, µM (top dose mostly 57.3 µM), without a hit: at the top dose activity, negative = inhibition, most hits filed as inhibitors;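 note: plate controls were vehicle for no effect and no enzyme for full effect; nearly all actives have a fitted effect of over 30% in size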
Target sequence (P46063 whole entry, looked up): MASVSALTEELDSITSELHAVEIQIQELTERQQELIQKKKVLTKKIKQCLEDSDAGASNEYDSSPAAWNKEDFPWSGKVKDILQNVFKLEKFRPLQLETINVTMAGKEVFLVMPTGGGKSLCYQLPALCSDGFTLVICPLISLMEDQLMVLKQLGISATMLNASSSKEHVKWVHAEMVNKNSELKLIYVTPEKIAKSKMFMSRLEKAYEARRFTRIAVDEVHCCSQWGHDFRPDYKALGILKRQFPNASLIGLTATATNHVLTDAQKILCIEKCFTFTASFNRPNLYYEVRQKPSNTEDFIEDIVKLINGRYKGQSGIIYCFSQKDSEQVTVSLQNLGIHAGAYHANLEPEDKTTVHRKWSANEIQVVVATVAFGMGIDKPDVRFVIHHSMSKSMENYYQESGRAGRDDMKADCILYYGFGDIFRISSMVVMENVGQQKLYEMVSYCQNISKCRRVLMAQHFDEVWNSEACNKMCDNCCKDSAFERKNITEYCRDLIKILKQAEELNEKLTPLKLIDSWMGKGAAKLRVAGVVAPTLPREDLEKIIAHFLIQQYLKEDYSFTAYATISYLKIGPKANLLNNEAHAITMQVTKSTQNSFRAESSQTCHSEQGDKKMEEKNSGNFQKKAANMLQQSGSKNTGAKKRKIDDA
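50 nM RECQ1T1 preincubated 15 min with compound in Tris pH 8.0 buffer with MgCl2, DTT, Tween-20 and 2.5 ug/ml poly(dI-dC); started with 200 nM TAMRA/BHQ-2 forked duplex and 2 mM ATP. Unwinding read as fluorescence (525/598 nm), two reads 2 h apart.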
WRN helicase inh-1 – inhibitors of human WRN helicase. WRN helicase unwinding, fluorescent forked duplex, kinetic. Potency, µM (titrated, usually from 114 µM), without a hit: at the highest dose activity change, negative = inhibition, usual class: inhibitors. 0.46% of 360,000 active; note: % is set by controls: 0 for no effect and ±100 for the full control effect; nearly all actives have a fitted effect of over 55% in size
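Kinetic red-fluorescence monitoring (525/598 nm) tracks WRN helicase activity after 100 nM fluorophore-quencher forked duplex and 2 mM ATP are added to 20 nM enzyme pretreated 15 min at room temperature with compound.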
L3MBTL1 block – inhibitors of human L3MBTL1; Q9Y468; AlphaScreen L3MBTL1–H3K9me1 peptide binding; Potency, µM (top dose mostly 57.1 µM), for the others: at the top dose activity, negative = inhibition, actives largely listed as inhibitors; 0.66% of 230,000 active; AID 485360; note: % is set by controls: 0 for no effect and ±100 for the full control effect; nearly all actives have a fitted effect of over 60% in size
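L3MBTL1 50 nM + b-AHA-H3(1-15)K9me1 75 nM, 30 min RT; compound added, 30 min RT; streptavidin donor/Ni-chelate acceptor beads 10 ug/mL each final, 30 min RT dark; AlphaScreen read.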
BLM helicase inh-1 – Bloom syndrome helicase (human) inhibition; P54132; recombinant BLM DNA unwinding, fluorescence dequenching; Potency, µM (series often up to 56.1 µM), inactives show at the top dose activity change, negative = inhibition, hits mostly inhibitors; 0.2% of 350,000 active; AID 2528;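 note: plate controls were vehicle for no effect and no enzyme for full effect; nearly all actives have a fitted effect of over 35% in size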
APE1 inh – inhibitors of human APE1 endonuclease | P27695 | Potency, µM (doses to about 65.8 µM), for the others: at the highest dose activity change, negative = inhibition, hits mostly inhibitors | recombinant APE1, TAMRA/BHQ-2 abasic DNA cleavage fluorescence | AID 2517 | 0.35% of 350,000 active;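 note: plate controls were vehicle for no effect and reference inhibitor for full effect; nearly all actives have a fitted effect of over 55% in size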
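Measures dequenching upon AP-site incision of a 5'-TAMRA/3'-BHQ-2 THF-containing duplex, 50 nM; human APE1 0.75 nM after 15 min room-temperature exposure to compound; kinetic three-point read at one-minute spacing.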
WRN helicase inh-2 – confirmation of human WRN helicase inhibitors; shares compounds with WRN helicase inh-1; WRN helicase DNA unwinding, fluorescence kinetic; Potency, µM (top dose mostly 57.1 µM), inactives show at the highest dose activity, negative = inhibition, actives largely listed as inhibitors; 63% of 610 active; note: nearly all actives have a fitted effect of over 65% in size
TO displacement – counter-screen for WRN helicase inhibitors: DNA binding | shares compounds with WRN helicase inh-1 | thiazole orange DNA binding displacement, fluorescence | Potency, µM (highest dose often 57.1 µM), for the others: at the top dose activity change, negative = inhibition, most hits filed as inhibitors | 10% of 610 active;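 note: drop in dye fluorescence marks compound binding to DNA; % is set by controls: 0 for no effect and ±100 for the full control effect; nearly all actives have a fitted effect of over 60% in size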
BLM helicase inh-2 – counter-screen for WRN helicase inhibitors: human BLM helicase inhibition. Potency, µM (titrated, usually from 57.1 µM), for inactives: top-dose activity change, negative = inhibition, usual class: inhibitors. shares compounds with WRN helicase inh-1. Recombinant BLM helicase DNA unwinding, red fluorescence. 60% of 610 active. AID 720503; note: nearly all actives have a fitted effect of over 60% in size
The depositor's hits bear a star; i = inactive; ? = inconclusive; · = no result shown; [ ] = dose if it differs, or a comment. Compounds with a hit are over-represented: about 0.92% of the library has one in this group of screens. Calls come from the whole dose curve; as a rule, active = well fitted curve in the direction sought with a large enough effect; inconclusive = small, poorly fitted or top-dose-only effect, or another doubt; inactive = no such curve, though single readings can be large; an effect the other way counts as inactive or inconclusive. Potency is the fitted concentration of half-maximal effect.

SMILES	RECQ1 inh	WRN helicase inh-1	L3MBTL1 block	BLM helicase inh-1	APE1 inh	WRN helicase inh-2	TO displacement	BLM helicase inh-2
COc1cccc(C(c2c(C)[nH]n(-c3ccccc3)c2=O)c2c(C)[nH]n(-c3ccccc3)c2=O)c1OC	-4%	?	-1%	-4%	-8%	-11%	-10%	-11%
COc1ccc(NS(=O)(=O)c2cccc(C(=O)NN=Cc3ccc(O)c(OC)c3)c2)cc1	·	?	-4%	·	6%	?	-4%	-28%
CCOC(=O)C1=C(C)N(C)C(=S)N(C)C1c1ccc(OC)cc1 (stereo unspecified)	-1%	-9%	·	1%	-2%	·	·	·
O=C(O)c1cc(N2N=C(C(F)(F)F)/C(=C/C=C/c3ccco3)C2=O)ccc1Cl	17%	0.84µM*	1µM*	?	1%	1.4µM*	-14%	0.61µM*
O=C1c2cccc(NCCCNCCO)c2C(=O)c2cccc(NCCCNCCO)c21	·	10µM*	·	·	·	1.1µM*	0.86µM*	1.7µM*
COc1cccc2c1C(=O)c1c(O)c3c(c(O)c1C2=O)C[C@@](O)(C(=O)CO)C[C@@H]3OC1CC(N)C(O)C(C)O1 (stereo partly specified)	·	3µM*	·	-24%	·	17µM*	96%	27µM*
COc1ccc(OC)c2nc3c(C(=O)NCCN(C)C)cccc3nc12	·	13µM*	·	·	·	14µM*	11µM*	22µM*
CCOc1ccc(/C=C2\SC(=S)NC2=O)cc1OC	-4%	-14%	-13%	3%	5%	·	·	·
Cc1cc2cc(CNC(=O)c3cccc([N+](=O)[O-])c3)ccc2n1C	-1%	-6%	-6%	-9%	18%	·	·	·
CCN1C(C)=C(C(=O)OC)C(c2ccccc2)N2C(=O)[C@@]3(C(=O)OC)O[C@@]12C1C(=O)N(c2ccccc2)C(=O)C13 (stereo partly specified)	i[11.5 µM]	·	·	2%[12.4 µM]	?	·	·	·
Cn1cccc1Cc1nnc(SCC(=O)N2CCc3ccccc32)n1-c1ccc(F)cc1	-13%	1%	-8%	3%	-1%	·	·	·
O=C(Nc1cccc(F)c1)C1CCN(S(=O)(=O)c2ccc3[nH]c4c(c3c2)CCCCC4)CC1	·	·	·	-14%	·	·	·	·
COc1ccc(NS(=O)(=O)c2ccc3c(c2)[C@H]2C=CC[C@H]2[C@@H](c2ccc(C(=O)O)cc2)N3)cc1	·	40µM*	·	-18%	-12%	22µM*	-21%	27µM*
COc1cc2nc(NCCCN3CCN(C)CC3)n3nc(-c4ccccc4)nc3c2cc1OC	5%	12µM*	·	-4%	10%	12µM*	-29%	-5%
Cc1ccccc1NC(=O)CN1C(=O)S/C(=C\c2ccc(-c3cccc(C(=O)O)c3C)o2)C1=O	i	-11%[57.1 µM]	-2%	-1%	0%	·	·	·
CCN(CC)CCCNc1nc2ccccc2c2[nH]c3ccc(OC)cc3c12	·	25µM*	·	·	·	6.8µM*	?	?
COc1ccc(CNS(=O)(=O)c2cc3c(cc2Cl)NC(=O)CO3)cc1	·	3%	5%	2%	-7%	·	·	·
Cc1cccc(NC(=O)CN2C(=O)CSc3ccc(S(=O)(=O)N4CCCC4)cc32)c1C	·	·	·	0%	·	·	·	·
COc1ccc(-c2cnc3c(NC(C)=O)cc(-c4cccc(C(=O)NCCO)c4)cn23)cc1OC	·	-20%	·	·	·	·	·	·
CCCN1C(=O)/C(=C\C=C2\N(CC)c3ccccc3C2(C)C)SC1=S	i	4.2µM*	?	-2%	5%	14µM*	i	11µM*
NOCc1ccccc1	10%	·	·	4%	21%	·	·	·
CC[C@@H]1/C=C(\C)C[C@H](C)C[C@H](OC)[C@H]2O[C@@](O)(C(=O)C(=O)N3CCCC[C@H]3C(=O)O[C@H](/C(C)=C/[C@@H]3CC[C@H](Cl)[C@H](OC)C3)[C@H](C)[C@@H](O)CC1=O)[C@H](C)C[C@@H]2OC	·	·	·	0%	·	·	·	·
COc1ccc(-c2nn(-c3ccccc3)cc2C(=O)Nc2nccs2)cc1	i	-9%	·	-8%	-8%	·	·	·
O=C(O)c1ccccc1-c1c2cc(I)c(=O)c(I)c-2oc2c(I)c(O)c(I)cc12	22µM*	4.7µM*	·	28µM*	25µM*	22µM*	i	19µM*
Cc1nnc(SCc2ccccc2Cl)c2cc3occc3n12	·	·	·	-6%	·	·	·	·
SMILES	RECQ1 inh	WRN helicase inh-1	L3MBTL1 block	BLM helicase inh-1	APE1 inh	WRN helicase inh-2	TO displacement	BLM helicase inh-2
N#C/C(=C/c1ccc(O)c(O)c1)c1nc2ccccc2[nH]1	·	35µM*	·	?	-32%	6.1µM*	28%	8.6µM*
O=C(NC1(C(F)(F)F)C(=O)Nc2c1c(=O)[nH]c(=O)n2CCc1ccccc1)c1ccc(Cl)cc1Cl (stereo unspecified)	·	·	·	-4%	·	·	·	·
C[C@H](NC(=O)[C@@H](N)Cc1ccc(O)cc1)C(=O)NCC(=O)N[C@H]1CSSC[C@@H](C(=O)O)NC(=O)[C@H](CO)NC(=O)[C@H]([C@@H](C)O)NC(=O)[C@H](Cc2ccccc2)NC(=O)[C@H]([C@@H](C)O)NC(=O)[C@H](CCCCN)NC(=O)[C@@H](Cc2c[nH]c3ccccc23)NC(=O)[C@H](Cc2ccccc2)NC(=O)[C@H](Cc2ccccc2)NC(=O)[C@H](CC(N)=O)NC(=O)[C@H](CCCCN)NC1=O	-6%	·	·	1%	0%	·	·	·
N#Cc1sc2nc(C3CC3)cc(-c3ccccc3)c2c1N	-5%	-11%	108%	-9%	4%	·	·	·
COc1cc(NC(=O)Cn2nc(C(F)(F)F)c3c2CCCC3)c(OC)cc1Cl	·	·	·	-3%	·	·	·	·
COc1cc(/C=C2\SC(=S)N(Nc3ncc(C(F)(F)F)cc3Cl)C2=O)ccc1O	28µM*	32µM*	·	-20%	?	7.6µM*	-25%	6.1µM*
O=C1OC(c2ccc3c(c2)OCO3)=N/C1=C\c1ccc(C(=O)O)cc1	·	?	·	1%	4.2µM*	19µM*	?	5.4µM*
COc1ccc(NC(=O)/C=C/c2ccc(Br)o2)cn1	-28%	?	·	-24%	-5%	·	·	·
O=C1C(Cl)=C(NCCCO)C(=O)c2ccccc21	-2%	-11%	·	-5%	-2%	·	·	·
CCCOc1ccc(C(=O)CCN2CCN(C(=O)OCC)CC2)cc1	-8%	?	·	1%	7%	-16%	-6%	-18%
CC(=O)Nc1ccc2nc3c(=O)[nH]c(=O)[nH]c3nc2c1	·	·	·	11µM*	·	3.8µM*	29%	1.4µM*
Nc1ccc(Cn2ccc3c4c(N)nc(N)nc4ccc32)cc1	·	16µM*	·	·	·	22µM*	76%	14µM*
CCN(CC)CCCNc1nc2cc(OC)c(OC)cc2c2nc(-c3ccccc3)nn12	?	35µM*	·	16%	?	17µM*	-9%	25%
CC1CCC(Nc2nc3c(-c4cccc(C(F)(F)F)c4)nnn3c3ccccc23)CC1 (stereo unspecified)	·	·	·	-9%	·	·	·	·
O=C(O)c1cc(-c2ccc(/C=C3\NC(=O)N(c4ccc(Cl)cc4)C3=O)o2)ccc1Cl	?	35µM*	7.9µM*	52%	25µM*	6.8µM*	?	24µM*

Assay outcomes: PubChem, National Center for Advancing Translational Sciences (NCATS)
